Among the data in PubChem BioAssay are composite z-score and z-score values, retold here.

The structures appear in SMILES notation. Calls of active or inactive are those of the source.

Test [1] relates to Plasmodium falciparum Sir2 (PF13_0152, Sir2A). In words: Plasmodium falciparum Sir2A binding compounds – biochemical, small-molecule microarray, 635 nm fluorescence, primary screen (AID 1098).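 Further: score merges spot fluorescence intensity with its signal-to-noise ratio.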 To be noted: fluorescence 635 nm, higher = more signal.
A short description of test [2]: probe aDKK1 binding to arrayed compounds – biochemical, biotinylated probe, 635/667 nm fluorescence, primary screen (AID 1099).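 Further: score merges 667nm spot fluorescence with signal to noise across triplicate slides.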 To be noted: small-molecule microarray, higher = more signal.
A short description of test [3]: probe aCHRDL2 binding to arrayed compounds – biochemical, biotinylated probe, 635/667 nm fluorescence, primary screen (AID 1100). Conditions: small-molecule microarray, higher = more signal.
The nature of test [4]: change in splice reporter luminescence, either direction, cell-based, HEK293, spliceosome inhibition project, primary screen (AID 1101).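 Further: HEK293 cells carrying a splicing-competent luciferase reporter gene; test concentration not given here.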 Conditions: HEK293 splicing luciferase reporter, 24 h, higher = more signal, called active from +8 up or from −8 down.
Test [5] concerns the target Fibroblast growth factor 10 (Homo sapiens) (UniProt O15520). As to the kind of experiment: compounds binding fibroblast growth factor 10 – biochemical, small-molecule microarray, 635 nm fluorescence, primary screen (AID 1102). Conditions: FGF10 binding, fluorescence 635 nm, higher = more signal.
Test [6] relates to glycogen synthase kinase-3 (GSK3A per assay name; protocol says GSK3B). As to the kind of experiment: compounds binding glycogen synthase kinase-3 – biochemical, small-molecule microarray, 635 nm fluorescence, GSK3A, primary screen (AID 1103). Further: the record names both GSK3A and GSK3B. Conditions: fluorescence 635 nm, higher = more signal.
The target of test [7] is Epidermal growth factor receptor (Homo sapiens) (UniProt P00533). As to the kind of experiment: compounds binding epidermal growth factor receptor – biochemical, small-molecule microarray, 635 nm fluorescence, primary screen (AID 1104).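 Further: score merges 667 nm emission intensity with spot signal to noise over triplicate slides.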 To be noted: EGFR binding, higher = more signal.
In test [8] the target is Follistatin-related protein 3 (Homo sapiens) (UniProt O95633). As to the kind of experiment: compounds binding follistatin-related protein 3 – biochemical, small-molecule microarray, 635 nm fluorescence, primary screen (AID 1105).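 Further: score merges emission near 667 nm and signal to noise per printed spot across three slides.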 To be noted: FSTL3 binding, higher = more signal.
For test [9], the target named is Dickkopf-related protein 1 (Homo sapiens) (UniProt O94907). As to the kind of experiment: small molecules binding DKK1 protein – biochemical, small-molecule microarray, 635 nm fluorescence scan, primary screen (AID 1106).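 Further: score merges emission near 667 nm with signal to noise over three replicate slides.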 Conditions: higher = more signal.
Test [10] concerns Inhibin beta A chain (activin A). As to the kind of experiment: small molecules binding activin A – biochemical, small-molecule microarray, 635 nm fluorescence scan, primary screen (AID 1107).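 Further: mouse activin A protein probed at 4.33 µg/mL on printed slides; score merges bound-protein fluorescence near 667 nm with spot signal-to-noise.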 Conditions: INHBA, higher = more signal.
Test [11] relates to Human papillomavirus type 1a protein E7 (residues 44-93). In words: small molecules binding HPV E7 44-93 – biochemical, small-molecule microarray, residues 44-93, 635 nm fluorescence, primary screen (AID 1108).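 Further: E7 fragment applied at 1 µg/mL in TBST for 1 h at 4 C; score combines spot fluorescence with its signal to noise ratio.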 To be noted: fluorescence 635 nm, higher = more signal.
Test [12] can be described thus: hepatitis C replication reporter changes, two-sided – Huh7 cells, luciferase reporter, HCV replication inhibitor project, primary screen (AID 1109).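 Further: huh7 hepatoma cells harbouring a luciferase neomycin HCV replicon reporter; luciferase luminescence as measure of HCV replicon replication; test concentration not given here.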 Conditions: Huh7 HCV replicon luciferase reporter, 48 h; higher = more signal.
In test [13] the target is Left-right determination factor 2 (Homo sapiens) (UniProt O00292). As to the kind of experiment: small molecules binding LEFTY2 protein – biochemical, small-molecule microarray, 635 nm fluorescence scan, primary screen (AID 1110). Conditions: higher = more signal.
In test [14] the target is Calmodulin-1 (Homo sapiens) (UniProt P0DP23). In words: small molecules binding calmodulin-1 with EGTA – biochemical, small-molecule microarray, Cy5-labelled CALM1, profiling panel (AID 1111).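 Further: labelled calmodulin applied in Tris saline Tween buffer holding calcium plus EGTA and DTT.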 To be noted: Cy5-CALM1 binding fluorescence, higher = more signal.
Test [15] has the same target. As to the kind of experiment: small molecules binding Ca-loaded calmodulin-1 – biochemical, small-molecule microarray, Cy5-labelled CALM1, plus calcium, artefact control for SMM control-protein annotation, profiling panel (AID 1112).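 Further: score merges spot fluorescence with signal to noise from triplicate slides.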 Conditions: Cy5-CALM1 binding fluorescence, higher = more signal.
A short description of test [16]: probe aWnt5a binding to arrayed compounds – biochemical, biotinylated probe, 635/667 nm fluorescence, primary screen (AID 1113).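 Further: score merges 667 nm fluorescence intensity with signal-to-noise per printed feature.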 To be noted: small-molecule microarray, higher = more signal.
Test [17] is described as follows: probe aShh binding to arrayed compounds – biochemical, biotinylated probe, 635/667 nm fluorescence, primary screen (AID 1114).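 Further: probe is biotin-labelled aShh protein from a stem cell growth factor screen; measures binding of labelled protein to compounds printed on the slide; score merges feature fluorescence at 667 nm with signal-to-noise.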 Conditions: small-molecule microarray, higher = more signal.
Test [18] can be described thus: probe aNog binding to arrayed compounds – biochemical, biotinylated probe, 635/667 nm fluorescence, primary screen (AID 1115).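 Further: probe is biotinylated aNog protein used at 0.15 µg/mL for 1 h at 4 C; z-score combines 667 nm fluorescence of each spot with its signal to noise.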 Conditions: small-molecule microarray, higher = more signal.
Test [19] concerns the target Torsin-1A-interacting protein 1 (Homo sapiens) (UniProt Q5JTV8). In words: compound microarray binding of lysate hLAP1 – cell lysate, small-molecule microarray, COS7 lysate, 635/667 nm fluorescence, primary screen (AID 1116). To be noted: 635 nm fluorescence, higher = more signal.
Test [20] concerns the target Alpha-bungarotoxin (Bungarus multicinctus) (UniProt P60615). In words: compounds binding labelled alpha-BTX control protein – biochemical, small-molecule microarray, Alexa647 label, 635/667 nm fluorescence, artefact control for SMM control protein annotation, profiling panel (AID 1117). To be noted: alpha-BTX-A647 binding fluorescence, higher = more signal.

Chain of Dickkopf-related protein 1 (Homo sapiens) (O94907 whole entry, looked up): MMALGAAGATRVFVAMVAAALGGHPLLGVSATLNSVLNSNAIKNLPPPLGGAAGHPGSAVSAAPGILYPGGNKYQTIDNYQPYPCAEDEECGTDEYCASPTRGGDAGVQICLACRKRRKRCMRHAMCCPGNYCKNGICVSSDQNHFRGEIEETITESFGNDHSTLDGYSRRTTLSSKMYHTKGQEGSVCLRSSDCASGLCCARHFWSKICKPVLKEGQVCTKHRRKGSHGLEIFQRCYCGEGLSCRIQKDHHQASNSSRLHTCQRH
Chain of Epidermal growth factor receptor (Homo sapiens) (P00533 whole entry, looked up): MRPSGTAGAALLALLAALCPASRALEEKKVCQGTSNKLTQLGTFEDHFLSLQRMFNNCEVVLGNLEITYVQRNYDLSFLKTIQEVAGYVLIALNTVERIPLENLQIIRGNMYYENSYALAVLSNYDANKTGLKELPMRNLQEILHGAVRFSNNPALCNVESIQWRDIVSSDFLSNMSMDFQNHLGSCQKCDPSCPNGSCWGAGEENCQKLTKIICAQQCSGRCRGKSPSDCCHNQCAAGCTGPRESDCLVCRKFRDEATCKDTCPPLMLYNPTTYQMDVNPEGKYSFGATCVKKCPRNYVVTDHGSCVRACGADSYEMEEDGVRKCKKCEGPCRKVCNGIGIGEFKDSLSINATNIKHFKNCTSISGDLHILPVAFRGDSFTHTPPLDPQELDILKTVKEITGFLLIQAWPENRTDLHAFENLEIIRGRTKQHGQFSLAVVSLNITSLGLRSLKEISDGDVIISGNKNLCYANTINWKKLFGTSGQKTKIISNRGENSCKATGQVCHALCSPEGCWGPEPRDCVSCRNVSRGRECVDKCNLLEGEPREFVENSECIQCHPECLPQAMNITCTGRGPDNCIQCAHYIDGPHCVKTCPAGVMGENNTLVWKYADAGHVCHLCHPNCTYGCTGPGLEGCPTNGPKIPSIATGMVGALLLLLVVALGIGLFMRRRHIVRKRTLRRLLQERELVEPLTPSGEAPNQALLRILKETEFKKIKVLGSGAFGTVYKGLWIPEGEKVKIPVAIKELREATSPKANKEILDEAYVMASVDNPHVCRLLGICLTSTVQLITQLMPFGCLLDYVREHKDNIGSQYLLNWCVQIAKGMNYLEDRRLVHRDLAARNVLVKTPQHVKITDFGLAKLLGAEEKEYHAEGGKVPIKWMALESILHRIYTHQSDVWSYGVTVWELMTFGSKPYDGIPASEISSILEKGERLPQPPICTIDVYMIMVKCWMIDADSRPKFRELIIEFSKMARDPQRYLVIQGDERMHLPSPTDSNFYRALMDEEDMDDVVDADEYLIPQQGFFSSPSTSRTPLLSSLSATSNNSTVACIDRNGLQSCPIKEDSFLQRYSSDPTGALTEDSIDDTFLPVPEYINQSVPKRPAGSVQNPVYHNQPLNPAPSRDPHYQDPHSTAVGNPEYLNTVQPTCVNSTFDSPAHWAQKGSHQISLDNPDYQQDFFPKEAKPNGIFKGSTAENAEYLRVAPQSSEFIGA
Chain of Left-right determination factor 2 (Homo sapiens) (O00292 whole entry, looked up): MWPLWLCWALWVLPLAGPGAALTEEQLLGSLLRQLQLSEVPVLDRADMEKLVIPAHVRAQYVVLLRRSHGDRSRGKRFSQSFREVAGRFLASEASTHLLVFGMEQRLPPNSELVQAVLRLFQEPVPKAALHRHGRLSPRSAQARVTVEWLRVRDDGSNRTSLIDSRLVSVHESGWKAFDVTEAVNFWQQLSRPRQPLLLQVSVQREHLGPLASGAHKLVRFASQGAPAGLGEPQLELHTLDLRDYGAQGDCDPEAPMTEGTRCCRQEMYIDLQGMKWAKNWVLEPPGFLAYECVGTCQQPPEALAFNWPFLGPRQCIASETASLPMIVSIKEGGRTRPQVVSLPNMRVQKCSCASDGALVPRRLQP
Chain of Fibroblast growth factor 10 (Homo sapiens) (O15520 whole entry, looked up): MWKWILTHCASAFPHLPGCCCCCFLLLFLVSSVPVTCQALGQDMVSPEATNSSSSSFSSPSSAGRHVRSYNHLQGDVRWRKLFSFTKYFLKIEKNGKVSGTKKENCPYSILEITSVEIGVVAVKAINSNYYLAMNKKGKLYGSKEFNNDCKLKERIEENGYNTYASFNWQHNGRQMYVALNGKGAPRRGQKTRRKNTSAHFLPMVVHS
Chain of Alpha-bungarotoxin (Bungarus multicinctus) (P60615 whole entry, looked up): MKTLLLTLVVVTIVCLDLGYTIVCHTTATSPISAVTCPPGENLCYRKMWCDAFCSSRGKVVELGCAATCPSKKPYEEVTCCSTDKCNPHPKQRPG
Chain of Follistatin-related protein 3 (Homo sapiens) (O95633 whole entry, looked up): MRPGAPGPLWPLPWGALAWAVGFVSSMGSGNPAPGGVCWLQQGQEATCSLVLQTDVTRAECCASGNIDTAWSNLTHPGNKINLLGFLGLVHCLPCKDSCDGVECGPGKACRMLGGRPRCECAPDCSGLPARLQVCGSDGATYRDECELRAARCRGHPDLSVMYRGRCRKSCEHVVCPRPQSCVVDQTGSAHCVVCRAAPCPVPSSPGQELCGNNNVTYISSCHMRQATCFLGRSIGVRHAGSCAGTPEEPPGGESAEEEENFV
Chain of Torsin-1A-interacting protein 1 (Homo sapiens) (Q5JTV8 whole entry, looked up): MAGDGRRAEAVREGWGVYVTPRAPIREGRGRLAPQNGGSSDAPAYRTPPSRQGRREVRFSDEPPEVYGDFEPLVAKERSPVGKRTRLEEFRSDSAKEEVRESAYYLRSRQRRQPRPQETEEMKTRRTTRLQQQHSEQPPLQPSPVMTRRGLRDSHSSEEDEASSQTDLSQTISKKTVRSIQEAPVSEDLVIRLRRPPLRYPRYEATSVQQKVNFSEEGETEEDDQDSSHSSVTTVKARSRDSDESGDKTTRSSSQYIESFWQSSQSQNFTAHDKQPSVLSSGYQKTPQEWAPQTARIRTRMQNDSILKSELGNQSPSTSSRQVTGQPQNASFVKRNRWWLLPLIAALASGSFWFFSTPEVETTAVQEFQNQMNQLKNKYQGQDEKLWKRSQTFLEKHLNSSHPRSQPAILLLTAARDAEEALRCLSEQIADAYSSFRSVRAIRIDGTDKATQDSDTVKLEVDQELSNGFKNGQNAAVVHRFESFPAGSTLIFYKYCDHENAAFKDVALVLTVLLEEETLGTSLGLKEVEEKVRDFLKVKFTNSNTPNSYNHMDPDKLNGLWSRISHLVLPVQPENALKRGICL

`C=CCNC(=O)[C@H]1[C@@H]2C(=O)O[C@@H](c3ccccc3)[C@@H](c3ccccc3)N2[C@@H](c2ccccc2OCCO)[C@]12C(=O)Nc1ccc(C#CC3=CCCCC3)cc12`: the composite z-score in test [1] was 1.28; in test [2], -0.22; in test [3], 0.317; in test [5], 1.27; in test [6], 1.3; in test [7] it was 0.48. For the same compound, the composite z-score in test [8] was found to be 1.24; in test [9], 0.646; in [10], 1.17; in test [11], 1.12; in [13], 0.531; in test [14] it was 0.904. For the same compound, the composite z-score in test [15] is -0.321; in [16], -0.1; in test [17], 0.0588; in test [18], 0.163; in [19], 0.358; in test [20] it was 0.99. The values for the z-score in test [4] and in [12] were -2.23 (inactive) and -3.52, respectively.
`CC1(C)[C@@H]2CC(C(O)C3C=CC4C(=O)N(c5ccccc5)C(=O)C4N3Nc3ccccc3)=C[C@H]1C2` (stereo not given in full): the composite z-score in test [1] is 0.576; in [2], 0.592; in [3] it was 0.663; in [5] it was 0.104; in test [6], 0.33; in test [7], -0.316. Also, the composite z-score in test [8] was 0.114; in test [9], 0.011; in test [10] it was 1.2; in [11], 0.455; in test [13], -0.158; in test [14] it was 0.718. In addition, the composite z-score in [15] is -0.374; in test [16] it was 0.0044; in test [17], 0.241; in test [18] it was -0.43; in test [19], 0.873; in test [20] it was 0.577. In addition, the figures for the z-score in test [4] and in test [12] were 0.99 (inactive) and -0.595, respectively.
With `CC(C)(C)OC(=O)CC[C@@]12N=C(c3ccc(OCCCO)cc3)O[C@@H]1c1ccccc1N(CCS(=O)(=O)c1ccccc1)C2=O`, the composite z-score in test [1] was 0.691; in test [2], 0.512; in test [3], 1.03; in [5] it was -0.122; in test [6], 0.323; in test [7], 0.348. Besides, the composite z-score in [8] was determined as 1.12; in test [9], 0.681; in test [10], 1.05; in [11] it was 1.08; in test [13], 0.374; in [14] it was 0.887. Besides, the composite z-score is 0.105 in test [15]; -0.0203 in test [16]; -0.0035 in [17]; -0.335 in [18]; 0.642 in [19]; 1.35 in [20]. In addition, the z-score in test [4] was -1.14 (inactive); in [12], -0.831.
On to `COc1ccc(NN2C(C(O)c3ccc([N+](=O)[O-])cc3)C=CC3C(=O)N(C4CCCCC4)C(=O)C32)cc1` (stereo not given), for which the composite z-score in test [1] was 0.562; in [2], 0.627; in [3] it was 0.879; in test [5] it was 0.355; in [6] it was 0.909; in test [7] it was -0.188. The composite z-score in test [8] was 0.73; in [9], -0.281; in test [10] it was 0.921; in test [11], 1.35; in [13] it was -0.0693; in [14] it was 1.04. In addition, the composite z-score is 0.212 in test [15]; -0.0758 in test [16]; 0.368 in test [17]; 0.797 in test [18]; 0.55 in [19]; 0.799 in test [20]. For the same compound, the z-score is 0.393 (inactive) in [4] and 0.376 in test [12].
`COC(=O)[C@@]1(Cc2ccccc2)[C@H]2c3cc(C(=O)N4CCCC4)n(Cc4nc5ccccc5[nH]4)c3C[C@H]2CN1C(=O)c1ccccc1`: the composite z-score in test [1] was 0.844; in test [2], 1.1; in [3] it was 1.36; in test [5] it was 0.0471; in [6], 1.19; in test [7] it was -0.361. In addition, the composite z-score was 1.09 in test [8]; -0.137 in test [9]; 0.831 in test [10]; 1.43 in test [11]; -0.0838 in test [13]; 2.55 in [14]. Besides, the composite z-score in test [15] was 1.53; in [16], 0.0003; in test [17] it was -0.2; in [18] it was 2.15; in [19] it was 2.53; in test [20], 0.442. The z-score is -1.52 (inactive) in test [4] and -1.89 in test [12].
Regarding `O=C1OCC=C[C@H]2OC34C=CCN(c5ccc6ccccc6c5)C(=O)[C@H]3N(CCCCCCO)C(=O)[C@@H]4[C@@H]12` (stereo not given in full), the composite z-score in test [1] is 1.66; in test [2], -0.117; in test [3], 0.817; in test [5], -0.821; in [6], -1.12; in test [7], -1.79. The composite z-score in test [8] was -1.69; in test [9], -0.854; in test [10] it was 0.0633; in test [11], -0.925; in test [13] it was -1.06; in [14], -0.327. Besides, the composite z-score in [15] was 0.132; in [16], -0.152; in test [17], 0.0121; in test [18], 0.509; in [19], 1.09; in test [20], -1.01. In addition, the z-score in test [4] is -0.076 (inactive); in test [12] it was 0.699.
